Source: PubChem (National Center for Advancing Translational Sciences (NCATS))
LASV entry inh: qHTS for Inhibitors of binding or entry into cells for Lassa Virus. AID 540256, 2011. Potency, µM (titrated, usually from 37.9 µM), for the others: at the top dose activity change, negative = inhibition, most hits filed as inhibitors. Lassa virus pseudotype entry inhibition, cell reporter. 1.2% of 300,000 active; calls by dose curve; tested in HEK293 cells; note: potency is the fitted concentration of half-maximal effect; % is set by controls: 0 for no effect and ±100 for the full control effect; nearly all actives have a fitted effect of over 50% in size
VACV mCherry inh: qHTS for Stage-Specific Inhibitors of Vaccinia Orthopoxvirus: mCherry Reporter Primary qHTS | Vaccinia virus mCherry reporter infection, fluorescence | Potency, µM (highest dose often 36.5 µM), for the others: at the top dose activity change, negative = inhibition, most hits filed as inhibitors | 0.63% of 310,000 active; calls by dose curve; tested in A549 cells; note: potency is the fitted concentration of half-maximal effect; % is set by controls: 0 for no effect and ±100 for the full control effect; nearly all actives have a fitted effect of over 35% in size
Shiga toxin inh: A qHTS for Small Molecule Inhibitors of Shiga Toxin; Vero cells, Shiga toxin protein synthesis inhibition reporter; inhibition, % at 38.7 µM; 9.2% of 290,000 active; AID 2315, 2010; in the data active = inhibition mostly above about 28%, no sharp cut-off; inactive = mostly below about 43%; note: 0% is about no effect
CHX counter: Cycloheximide Counterscreen for Small Molecule Inhibitors of Shiga Toxin; cell reporter, cycloheximide protein synthesis inhibition counterscreen; max response, %; 12% of 300,000 active; in the data active = max response mostly above about 13%, no sharp cut-off; inactive = mostly below about 14%; note: read at 38.3 µM for the half of the compounds with a filed dose; 0% is about no effect
Vaccinia Venus: qHTS for Stage-Specific Inhibitors of Vaccinia Orthopoxvirus: Venus Reporter Primary qHTS. Vaccinia virus Venus reporter expression, fluorescence. Potency, µM (series often up to 36.5 µM), for the others: top-dose activity change, negative = inhibition, most hits filed as inhibitors. 0.46% of 330,000 active. AID 720580, 2013; calls by dose curve; tested in A549 cells; note: potency is the fitted concentration of half-maximal effect; % is set by controls: 0 for no effect and ±100 for the full control effect; nearly all actives have a fitted effect of over 30% in size
MARV entry inh: qHTS for inhibitors of binding or entry into cells for Marburg Virus; Marburg virus pseudotyped entry inhibition, cell reporter; Potency, µM (highest dose often 37.8 µM), inactives show at the top dose activity change, negative = inhibition, hits mostly inhibitors; 1.8% of 300,000 active; calls by dose curve; tested in HEK293 cells; note: potency is the fitted concentration of half-maximal effect; % is set by controls: 0 for no effect and ±100 for the full control effect
Starred values were filed as active, the others as inactive; i = inactive; ? = inconclusive; · = no result given; + = active, no number; [ ] = remark or other dose. This is one part of a sample in which hits are shown more often than they occur.

SMILES	LASV entry inh	VACV mCherry inh	Shiga toxin inh	CHX counter	Vaccinia Venus	MARV entry inh
CC(=O)c1c(C)[nH]c(C(=O)COC(=O)C2CC2)c1C	5.2%	4.8%	34.0	17.5	-7.3%	18.3%[46.1 µM]
COc1cc(=O)n2c(c1C(=O)NCc1ccco1)CCN(C(=O)c1ccc(C)c(C)c1)CC2	·	-22.1%	·	·	-10.0%	·
COC(=O)[C@](O)(c1ccc(NC(=O)c2ccco2)c(OC)c1)C(F)(F)F	·	·	·	·	·	5.6%[46.1 µM]
CC(=O)c1cccc(NC(=O)c2ccc(CN3CCc4ccccc4C3)cc2)c1	·	·	29.4	12.5*	·	·
N/C(=N\OC(=O)c1cccc(Cn2cc(C(F)(F)F)ccc2=O)c1)c1ccccc1	·	·	40.8*	32.1*	·	·
CCCCNc1c(-c2ccc(OC)c(Sc3ccc(OC)cc3)c2)nc2cnccn12	·	-17.0%	·	·	-25.6%	·
Cc1csc(SCC(=O)Nc2sccc2C(N)=O)n1	0.3%	-11.2%	67.9*	36.3*	1.2%	?
COc1ccc(C(=O)c2nc3ccccc3n2C(C)C)cc1OC	·	·	-7.1	7.5	·	·
CCOc1ccc(C(=O)Nc2ncccc2Cl)cc1	·	·	70.6*	41.8*	·	·
COCC(O)Cn1ccnc1N=Nc1ccccc1 (stereo unspecified)	·	-12.0%	·	·	6.4%	·
COc1cc(Cl)ccc1OCc1cc(C(=O)NCc2cc(C(C)C)no2)no1	0.4%	-2.5%	53.5*	67.4*	-13.5%	-29.4%
CN(C)c1ccc(N2C(=NC(=O)C3CCCO3)SC3CS(=O)(=O)CC32)cc1 (stereo unspecified)	·	·	21.5	37.9*	·	·
COc1ccc(-c2nc3c4ccccc4n(CC(=O)N4CCN(c5ccccc5F)CC4)c(=O)n3n2)cc1	-2.2%[46.1 µM]	-13.6%	·	·	-6.5%	·
CCCC(C(=O)NCCC(C)C)N(Cc1ccccc1Cl)C(=O)c1snc(C(N)=O)c1N (stereo unspecified)	·	·	-2.5	0.5	·	·
Cc1nn(C(=O)c2cc3sccc3[nH]2)c(C)c1C	?	-13.5%	92.0*	42.8*	-1.5%	13.0%
CC(=O)c1ccc(NC(=O)/C(Cl)=C/c2ccccc2)cc1	?	-3.8%	146.9*	41.4*	-4.8%	?
Cc1c(C(=O)NCCc2ccccc2)oc2ccccc12	?	1.7%	75.0*	29.4*	5.2%	6.31µM*
CCOc1ccc(C(=O)NCc2ccccn2)cc1	-1.7%	·	7.0	10.8	·	-2.9%
O=[N+]([O-])c1nn(-c2cccc(Cl)c2)n(O)c1=NCc1cccnc1	1.5%	i	13.5	22.6*	-7.5%	?
Fc1ccc(NC(=S)Nc2ccc(F)c(Cl)c2)cc1Cl	-17.3%	?	9.7	2.8	10µM*	0.2%[46.1 µM]
COc1ccccc1/C=C/C(=O)NC(=S)NC(C)C	-14.9%	-16.1%	57.0*	16.9*	-5.5%	?
CCN1CCN(CCCNC(=O)c2cc3c(s2)-c2ccccc2OC3)CC1	·	-13.8%	3.9	2.5	0.0%[7.34 µM]	?
COc1ccc(C(=O)Nc2cccc(NC(=O)c3cccs3)c2)cc1	·	·	20.3*	24.7*	·	·
COc1ccc(-c2nnc(Nc3nc4c(OC)cccc4s3)o2)c(OC)c1	?	?	42.9*	18.0*	-23.1%	?
CCCN1CCC(=NNC(=O)c2ccc(Br)o2)CC1	2.3%	-16.2%	69.7*	41.2*	-17.2%	-11.8%
SMILES	LASV entry inh	VACV mCherry inh	Shiga toxin inh	CHX counter	Vaccinia Venus	MARV entry inh
Cc1cc(O)cc(O)c1C(=O)OC1(C)C(=O)C=C2C=C(C=CC(=O)O)OC=C2C1=O (stereo unspecified)	?	·	·	·	·	-31.0%[14.2 µM]
CCOC(=O)NN=C1C[C@@H](O)[C@@H](O)[C@@H]2[C@H]3C(=O)N(c4ccc(F)cc4F)C(=O)[C@@H]3CC[C@H]12	?	·	·	·	·	-21.5%[14.2 µM]
Cc1ccc(NC(=O)CCN2C(=O)c3ccccc3Sc3ncccc32)c(Cl)c1	9.6%[46.1 µM]	-22.0%	·	·	-16.3%	·
COc1ccc(OCCSc2nnc3sc4ccccc4n23)cc1	15.5%	-13.2%	66.9	59.7*	-18.9%	2.8%
O=C(O)c1cc(=O)[nH]c2c(Cl)cccc12	·	i	-7.2	-4.8	-5.7%	·
CC(=O)n1c2c(c3ccccc31)OC(N)=C(C#N)C2c1ccc(C(C)C)cc1 (stereo unspecified)	-8.7%	-15.5%	83.4*	46.2*	-26.3%	3.0%
Cc1ccc(N(C)C(=O)Cn2nc(Cc3ccncc3)c3ccccc3c2=O)cc1C	24.4%[46.1 µM]	-12.0%	·	·	-10.6%	-13.0%[46.1 µM]
COc1ccc(C(=O)Nc2nnc(C)s2)cc1	0.5%[46.1 µM]	-6.0%	·	·	0.8%	·
O=c1c(-c2ccnn2-c2ccc(F)cc2)cnc2n1CCS2	7.9%	-9.2%	-28.1	-0.7	-2.1%	6.5%
CC(C)Oc1ccc(-c2nc(-c3cccnc3)no2)cc1	·	37.7%	·	·	-11.9%	·
Cc1cc(C)cc(NC(=O)Cn2c(SCc3cc(C)ccc3C)nc3ccncc32)c1	?	·	89.2*	75.6*	·	-18.9%
Cc1ccccc1OCc1nc2ccccc2n1C	·	·	·	31.6*	·	·
CCCCc1ccc(Nc2ncccc2C#N)cc1	?	·	121.9*	58.2*	-4.1%	24.4%
O=c1[nH]c(SCc2ccccc2)nc2ccsc12	25.7%	-15.2%	23.6	36.0*	-9.5%	?
CC(COc1ccccc1)N1CCC(CO)(Cc2ccccc2)CC1 (stereo unspecified)	13.6%[46.1 µM]	i	-12.1	-1.5	-5.8%	?
N/C(=N\OC(=O)c1cccc(Br)c1)c1ccccc1	6.3%	·	59.4*	26.6*	·	?
CCCNC(=O)C(NS(=O)(=O)c1ccc2c(c1)c(=O)n(C)c(=O)n2C)c1ccccc1 (stereo unspecified)	·	-21.2%	0.5	15.4*	-0.8%	-1.0%
COc1cccc(NC(=O)c2cccs2)c1	14.9%	·	134.8*	54.0*	·	5.8%
Cc1ccc(S(=O)(=O)/N=C(/NC(=S)Nc2ccccc2)c2ccccc2)cc1	?	i	73.2*	29.9*	-15.8%	-0.5%[46.1 µM]
COC(=O)c1ccc(-c2nc(-c3cccs3)no2)cc1	·	10.3%	65.4*	40.3*	7.0%	·
